Screening data deposited in PubChem BioAssay by National Center for Advancing Translational Sciences (NCATS).
This is a sample that favours compounds with a hit; in the whole collection about 19% have one here.
KB-V1 cytotox = qHTS assay for MDR1-selective chemotherapeutics: Primary screen using the drug-selected MDR subline cells KB-V1; KB-V1 MDR cells viability, CellTiter-Glo, 72 h; Potency, µM (titrated, usually from 46.1 µM), most hits filed as cytotoxic; 400,000 compounds, 3.4% hits; AID 1347076, 2019; further: nearly all actives have a fitted effect of over 60% in size
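Compound-treated KB-V1 multidrug-resistant cells, 72 h, 37 degrees C; viability by CellTiter-Glo. Fitted qHTS curves give the values.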
KB-3-1 tox = qHTS assay for MDR1-selective chemotherapeutics: Primary screen using the parental adenocarcinoma cell KB-3-1. KB-3-1 viability, CellTiter-Glo ATP luminescence, 72 h. Potency, µM (doses to about 46.1 µM), hits mostly cytotoxic. 400,000 compounds, 1.4% hits; further: nearly all actives have a fitted effect of over 60% in size
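Viability of parental KB-3-1 cells, measured by CellTiter-Glo luminescence, followed a 72 h incubation at 37 °C with pinned compounds in phenol-red-free DMEM containing 10% FBS.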
HT1080NT lethal = qHTS for induction of synthetic lethality in tumor cells producing 2HG: qHTS for the HT-1080-NT fibrosarcoma cell line; HT-1080-NT fibrosarcoma viability, CellTiter-Glo ATP luminescence, 48 h; Potency, µM (series often up to 46.1 µM), for the others: top-dose activity, negative = less viability, hits mostly cytotoxic; 360,000 compounds, 1.6% hits; AID 686970, 2013;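 further: NT is the 2HG producing partner of a matched IDH1 knockdown line; 0% = DMSO-treated cells and -100% = media-only wells without cells; nearly all actives have a fitted effect of over 55% in size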
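Viability of the 2HG-overproducing fibrosarcoma line after 48 hours of compound exposure at 37 degrees C was determined by luminescence with CellTiter-Glo, and concentration-effect curves were then fitted and categorized.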
HT1080 IDH1KD tx = qHTS for induction of synthetic lethality in tumor cells producing 2HG: qHTS for the HT-1080-IDH1KD cell line; HT-1080 IDH1 knockdown viability, ATP luminescence, 48 h; Potency, µM (series often up to 46.1 µM), without a hit: top-dose activity, negative = toxicity, most hits filed as cytotoxic; 360,000 compounds, 2% hits;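 further: 0% = DMSO wells and -100% = cell-free medium wells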
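IDH1KD HT-1080 cells, 750/well, RPMI + 5% FBS; compound pinned after 2 h settling; 48 h, 37 °C; CellTiter-Glo luminescence; % activity normalised to DMSO and no-cell wells; curves fitted, classed by r2 and efficacy.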
TDP1 cell CPT = qHTS for Inhibitors of human tyrosyl-DNA phosphodiesterase 1 (TDP1): qHTS in cells in presence of CPT; chicken DT40 Tdp1-/-;hTDP1 cells + 20 nM CPT, ATP luminescence, 48 h; Potency, µM (highest dose often 46.2 µM), inactives show at the top dose activity change, negative = growth inhibition, usual class: inhibitors; 420,000 compounds, 12% hits; AID 686979, 2013; further: nearly all actives have a fitted effect of over 55% in size
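Chicken DT40 Tdp1-/- cells stably complemented with human TDP1 were seeded at 400 cells/well in medium containing 20 nM camptothecin, exposed to pin-transferred compounds, and grown at 37 °C for at least 48 hr. Viability was read as ATP luminescence.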
TDP1 cell noCPT = qHTS for Inhibitors of human tyrosyl-DNA phosphodiesterase 1 (TDP1): qHTS in cells in absence of CPT; DT40 Tdp1-/- hTDP1 cells, no CPT, ATP luminescence, 48 h; 420,000 compounds, 15% hits; Potency, µM (doses to about 46.2 µM), for inactives: at the top dose activity change, negative = growth inhibition, hits mostly inhibitors; AID 686978, 2013; further: nearly all actives have a fitted effect of over 55% in size
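A cellular qHTS used chicken DT40 cells lacking endogenous Tdp1 but carrying stably transfected human TDP1. Compounds were applied without camptothecin, and cell growth kinetics were judged by ATP-dependent luminescence after ≥48 hr.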
An asterisk follows results filed as active; i = inactive; ? = inconclusive; / = no result shown; ! = not confirmed by another sample; [ ] = another dose, or the depositor's remark. The call rests on the fitted dose curve; in most records, active means well fitted curve in the direction sought with a large enough effect; inconclusive means small, poorly fitted or top-dose-only effect, or another doubt; inactive means no such curve, though single readings can be large; an effect the other way counts as inactive or inconclusive. Unless noted, on the % scale 0 is the no-effect control and ±100 the full control effect; potency means the concentration at half of the fitted maximal effect.

SMILES	KB-V1 cytotox	KB-3-1 tox	HT1080NT lethal	HT1080 IDH1KD tx	TDP1 cell CPT	TDP1 cell noCPT
CCOc1cc(N2CCOCC2)c(OCC)cc1NC(=O)COC(=O)c1ccc(Cl)cc1N	i	i	-4%	0%	5.8µM*	?
Cc1ccc(-c2noc(CCC(=O)NCC3CCN(Cc4cccc(C)c4)CC3)n2)cc1	?	?	?	?	18µM*	?
O=c1c(Br)ccc(Br)cc1Br	i	6.5µM*	3.7µM*	5.2µM*	0.029µM*	0.065µM*
Oc1ccccc1-c1nc(NCCN2CCOCC2)c2ccccc2n1	16µM*	?	21µM*	21µM*	?	?
CCOC(=O)c1ccc(NC(=O)c2cc(S(=O)(=O)N3CCOCC3)cn2C)cc1	i	i	2%	6%	?	?
OC(COC(c1ccccc1)c1ccccc1)CN1CCN(c2cccc(Cl)c2)CC1 (configuration not stated)	i	i	-11%	?	21µM*	?
Cn1cccc1C(=O)N1CCN(c2cccc(C(F)(F)F)c2)CC1	15µM*	i	4%	10%	?	?
COCc1ccc(C(=O)N2CCCC(N3CCN(c4ccccc4C)CC3)C2)s1 (configuration not stated)	i	i	-6%	-1%	15µM*	?
CCn1c(SCC(=O)N2CCC(C)CC2)nc2c1c(=O)n(C)c(=O)n2C	?	i	-8%	-6%	3%	-15%
CCCC(=O)Nc1ccc2c(c1)nc(CN1CCN(C(=O)OCC)CC1)n2CC	i	3.3µM*	?	?	3.7µM*	2.3µM*
O=C(CCn1c2c(c3ccccc31)CCCC2)NNC(=O)c1ccc([N+](=O)[O-])cc1	i	i	-1%	-1%	21µM*	12µM*
CCc1nn(CC(=O)N2CCN(c3cccc(C)c3)C(C)C2)c(=O)c2cc3sccc3n12 (configuration not stated)	/	/	/	/	21µM*	23µM*
CC(C)(C)NC(=O)C(c1ccccc1F)n1c(=O)c(-c2cc3ccccc3[nH]2)nc2ccccc21 (configuration not stated)	i	?	-15%	?	?	13µM*
C=CCn1c(SCc2ccc3c(c2)OCO3)nc2scc(-c3ccco3)c2c1=O	i	i	1%	4%	-11%	-20%
C=C1CCC(OC(C)=O)/C(C)=C/CC2[C@H]1CC2(C)C (some centres not stated)	/	/	/	/	-20%	-12%
CC(CCc1ccccc1)NC(=O)C1CCN(S(=O)(=O)c2cnc[nH]2)CC1 (configuration not stated)	i	i	6%	10%	-1%	-6%
Cc1cc(Br)ccc1OCC(=O)N(Cc1nc(-c2ccccc2)no1)C(C)C	i	?	-1%[9.24 µM]	-22%	-9%	-20%
CC1CCCN(CCCOc2ccc(Br)cc2Cl)C1 (configuration not stated)	?	i	16µM*	21µM*	?	?
CC(=O)c1ccc(N2CCN(c3nc4ccccc4c4nc(-c5cccc(C)c5)nn34)CC2)cc1	/	/	/	/	-8%	-13%
Cc1ccc(S(=O)(=O)Nc2ccc(C(=O)OCC(=O)N(CCC#N)c3ccccc3)cc2)cc1C	i	i	0%	-10%	7%	-29%
CCOc1ccc(NC(=O)CN2C(=O)CC(C)Sc3ccccc32)cc1 (configuration not stated)	i	i	/	/	/	/
Cc1ccc(/C=N/NC(=O)c2cc(-c3ccc(C)o3)[nH]n2)cc1	?	?	?	21µM*	13µM*	15µM*
O=C(CN1CCOCC1)Nc1ccccc1Sc1ccc(Cl)cc1	?	i	0%	-1%	?	6.5µM*
CCC1C/C(=C\c2cc(OC)c(OC)cc2OC)C(=O)/C(=C/c2cc(OC)c(OC)cc2OC)C1 (configuration not stated)	i	?	13µM*	21µM*	?	13µM*
COc1ccc(-n2c(=O)c3c4c(sc3n(Cc3ccccc3)c2=O)CCC4)c(OC)c1	/	/	/	/	?	23µM*
SMILES	KB-V1 cytotox	KB-3-1 tox	HT1080NT lethal	HT1080 IDH1KD tx	TDP1 cell CPT	TDP1 cell noCPT
CCCCNc1c(-c2ccccn2)nc2nc(C)cc(C)n12	?	i	-3%	1%	?	?
O=C(Nc1nc2cc3c(cc2s1)OCCO3)c1ccc([N+](=O)[O-])o1	?	3.3µM*	?	?	8.2µM*	10µM*
CCCCc1ccc(NC(=O)CSC2=C(C#N)C(c3ccco3)C3=C(CCCC3=O)N2)cc1 (configuration not stated)	i	?	?	?	?	?
O=C(Nc1nc2c(F)cc(F)cc2s1)c1ccc([N+](=O)[O-])o1	i	10µM*	-16%	-2%	15µM*	10µM*
CSc1nnc(C(C)(C)C)c(=O)n1/N=C/c1ccc(Cl)cc1	i	i	26%	26%	-4%	?
CCOC(=O)CC(NC(=O)c1cccc2c1C(=O)N(Cc1cccnc1)C2)c1ccc(OCC)c(OC)c1 (configuration not stated)	i	i	1%	4%	-3%	?
CCOc1ccc(CCNC(=O)c2ccc(C)c(-n3cnc4cccnc43)c2)cc1	i	i	/	/	?	?
CCN1CCN(c2ccc(S(=O)(=O)N3CCOCC3)cc2NC(=O)c2ccc(OCC(C)C)cc2)CC1	i	i	2%	0%	?	?
COc1cccc(OC)c1C(=O)OCC(=O)NC1CCCCCC1	i	i	-5%	0%	?	?
Cc1nnsc1-c1onc(C)c1C(=O)Nc1cc(Cl)cc(Cl)c1	16µM*	i	?	?	?	-101%
CC1CN(S(=O)(=O)c2cccc(-c3csc(-c4ccccc4)n3)c2)CC(C)O1 (configuration not stated)	i	?	1%	-10%	?	26µM*
COc1cccc(-c2nc(S(=O)(=O)c3ccc(C)cc3)c(N3CCCCC3)o2)c1	i	i	/	/	21µM*	18µM*
CC(C)C[C@@H](CN1CCCC1CN1C(=S)NC[C@@H]1Cc1ccc(O)cc1)N1C[C@H](Cc2ccccc2)N(CC2CCCCC2)C1=S (some centres not stated)	?	?	-22%	?	?	?
COCCNC(=O)COC(=O)/C=C/c1c(C)nn(Cc2ccc(Cl)cc2Cl)c1Cl	?	?	-27%	?	15µM*	16µM*
CC1=NN(c2ccc(C)cc2C)C(=O)C1C(c1ccccc1O)C1C(=O)N(c2ccc(C)cc2C)N=C1C (configuration not stated)	i	i	5%	8%	7%	-1%
